Measured values as given in PubChem BioAssay AID1159580 (chemical genetic matrix, 2015).
The whole screen tested about 5,500 compounds, of which about 2,000 (36%) were called active. Not shown: some 18% with an inconclusive outcome. No stated cut-off is given here; in the data, active means normalized growth mostly below about 0.91 (no sharp cut-off); inconclusive means no clear call, values can overlap the other calls; inactive means mostly above about 0.92. The list shows a part of the results.

Assay: chemical genetic growth profiling, strain panel (AID 1159580);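 further: tested at 20 µM; growth read once vehicle control cultures reached saturation at 30 °C; 1 = growth at the plate median or of vehicle wells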
Conditions: S. cerevisiae deletion strains, growth OD
[1] = locus YDL101C, strain DUN1, stronger effect = lower value
[2] = locus YHR030C, strain SLT2, stronger effect = lower value
[3] = locus YAR019C, strain CDC15, stronger effect = lower value
[4] = locus YBL105C, strain PKC1, stronger effect = lower value
[5] = locus YBR135W, strain CKS1, stronger effect = lower value
[6] = locus YBR136W, strain MEC1, stronger effect = lower value
[7] = locus YBR160W, strain CDC28, stronger effect = lower value
[8] = locus YDL017W, strain CDC7, stronger effect = lower value
[9] = locus YDL028C, strain MPS1, stronger effect = lower value
[10] = locus YDL108W, strain KIN28, stronger effect = lower value
[11] = locus YDL132W, strain cdc53, stronger effect = lower value
[12] = locus YDL214C, strain PRR2, stronger effect = lower value
[13] = locus YDR052C, strain DBF4, stronger effect = lower value
[14] = locus YDR054C, strain cdc34, stronger effect = lower value
[15] = locus YDR226W, strain ADK1, stronger effect = lower value
[16] = locus YDR477W, strain SNF1, stronger effect = lower value
[17] = locus YER123W, strain YCK3, stronger effect = lower value
[18] = locus YER133W, strain GLC7, stronger effect = lower value
[19] = locus YFL009W, strain cdc4, stronger effect = lower value
[20] = locus YFL029C, strain CAK1, stronger effect = lower value
[21] = locus YFR003C, strain YPI1, stronger effect = lower value
[22] = locus YFR019W, strain FAB1, stronger effect = lower value
[23] = locus YFR028C, strain CDC14, stronger effect = lower value
[24] = locus YGR040W, strain KSS1, stronger effect = lower value
[25] = locus YGR052W, strain FMP48, stronger effect = lower value
[26] = locus YGR092W, strain DBF2, stronger effect = lower value
[27] = locus YHR079C, strain IRE1, stronger effect = lower value
[28] = locus YHR082C, strain KSP1, stronger effect = lower value
[29] = locus YHR205W, strain SCH9, stronger effect = lower value
[30] = locus YIL147C, strain SLN1, stronger effect = lower value
[31] = locus YJL095W, strain BCK1, stronger effect = lower value
[32] = locus YJR016C, strain ILV3, stronger effect = lower value
[33] = locus YJR066W, strain TOR1 (second series), stronger effect = lower value
[34] = locus YJR066W, strain TOR1, stronger effect = lower value
[35] = locus YKL048C, strain ELM1, stronger effect = lower value
[36] = locus YKL101W, strain HSL1, stronger effect = lower value
[37] = locus YKL193C, strain SDS22, stronger effect = lower value
[38] = locus YKL203C, strain TOR2, stronger effect = lower value
[39] = locus YLR113W, strain HOG1, stronger effect = lower value
[40] = locus YML070W, strain DAK1, stronger effect = lower value
[41] = locus YMR001C, strain CDC5, stronger effect = lower value
[42] = locus YMR205C, strain PFK2 (second series), stronger effect = lower value
[43] = locus YMR277W, strain FCP1, stronger effect = lower value
[44] = locus YNL006W, strain LST8, stronger effect = lower value
[45] = locus YNL020C, strain ARK1, stronger effect = lower value
[46] = locus YNL161W, strain CBK1, stronger effect = lower value
[47] = locus YNL183C, strain NPR1, stronger effect = lower value
[48] = locus YNL207W, strain RIO2, stronger effect = lower value
[49] = locus YNL222W, strain SSU72, stronger effect = lower value
[50] = locus YNL307C, strain MCK1 (second series), stronger effect = lower value
[51] = locus YOL078W, strain AVO1, stronger effect = lower value
[52] = locus YOL136C, strain PFK27, stronger effect = lower value
[53] = locus YOR061W, strain CKA2, stronger effect = lower value
[54] = locus YOR119C, strain RIO1, stronger effect = lower value
[55] = locus YOR231W, strain MKK1, stronger effect = lower value
[56] = locus YOR329C, strain SCD5, stronger effect = lower value
[57] = locus YPL031C, strain PHO85, stronger effect = lower value
[58] = locus YPL153C, strain RAD53, stronger effect = lower value
[59] = locus YPL204W, strain HRR25, stronger effect = lower value
[60] = locus YPL209C, strain IPL1, stronger effect = lower value
[61] = locus YPL256C, strain CLN2, stronger effect = lower value
[62] = locus YPR025C, strain CCL1, stronger effect = lower value
[63] = locus YPR106W, strain ISR1, stronger effect = lower value
[64] = locus YPR111W, strain DBF20, stronger effect = lower value
[65] = strain NNK1, stronger effect = lower value
[66] = strain TSCII, stronger effect = lower value

Measured: normalized growth

CC(C)(O)C#Cc1ccc(/C=N\O)cc1
inactive: locus YAL013W, strain DEP1, stronger effect = lower value 1.01 | locus YBR229C, strain ROT2, stronger effect = lower value 0.996 | [1] 0.99 | locus YDL134C, strain PPH21, stronger effect = lower value 0.981 | locus YDR150W, strain NUM1, stronger effect = lower value 0.938 | locus YEL061C, strain CIN8, stronger effect = lower value 0.984 | locus YGR078C, strain PAC10, stronger effect = lower value 1.03 | [2] 1 | locus YHR087W, strain rtc3, stronger effect = lower value 0.988 | locus YJR043C, strain POL32, stronger effect = lower value 1.02 | locus YJR075W, strain HOC1, stronger effect = lower value 0.992 | locus YKL190W, strain CNB1, stronger effect = lower value 1 | locus YLR039C, strain RIC1, stronger effect = lower value 0.991 | locus YLR058C, strain SHM2 (second series), stronger effect = lower value 1.01 | locus YLR085C, strain ARP6, stronger effect = lower value 0.939 | locus YLR262C, strain YPT6, stronger effect = lower value 0.968 | locus YML094W, strain GIM5, stronger effect = lower value 0.975 | locus YMR219W, strain ESC1, stronger effect = lower value 0.987 | locus YMR263W, strain SAP30, stronger effect = lower value 0.962 | locus YNL128W, strain TEP1, stronger effect = lower value 0.998 | locus YNL153C, strain GIM3, stronger effect = lower value 1 | locus YNL298W, strain CLA4 (second series), stronger effect = lower value 0.977 | locus YNL322C, strain KRE1, stronger effect = lower value 0.992 | locus YNR030W, strain Alg12, stronger effect = lower value 1 | locus YPL055C, strain LGE1, stronger effect = lower value 0.936 | locus YPL241C, strain CIN2, stronger effect = lower value 0.959 | locus YPR135W, strain CTF4, stronger effect = lower value 0.994

CC(C)(O)C#Cc1ccc(/C=N\Nc2ccccc2)cc1
active: [17] 0.569 | [22] 0.589 | [26] 0.13 | [2] 0.507 | [31] 0.497 | [33] 0.557 | [35] 0.756 | [39] 0.718 | [40] 0.556 | [50] 0.41 | [52] 0.614 | [53] 0.366 | [55] 0.551 | [58] 0.565 | [59] 0.602 | [61] 0.766
inactive: [3] 0.966 | [4] 0.963 | [5] 0.952 | [6] 0.954 | [7] 0.954 | [8] 0.961 | [9] 0.952 | [1] 0.954 | [10] 0.965 | [11] 0.949 | [12] 0.822 | [13] 0.955 | [14] 0.957 | [15] 0.968 | [16] 0.767 | [18] 0.799 | [19] 0.948 | [20] 0.957 | [21] 0.957 | [23] 0.965 | [24] 0.784 | [25] 0.716 | [27] 0.585 | [28] 0.795 | [29] 0.88 | [30] 0.954 | locus YJL128C, strain PBS2, stronger effect = lower value 0.995 | [32] 0.948 | [34] 0.644 | [36] 0.78 | [37] 0.954 | [38] 0.831 | locus YLR133W, strain CKI1, stronger effect = lower value 0.798 | [41] 0.96 | [42] 0.872 | [43] 0.963 | [44] 0.954 | [45] 0.811 | [46] 0.954 | [47] 0.735 | [48] 0.958 | [49] 0.953 | [51] 0.952 | [54] 0.799 | [56] 0.955 | [57] 0.686 | [60] 0.959 | [62] 0.948 | [63] 0.974 | [64] 0.968 | [65] 0.979 | [66] 0.951

CC(C)(O)C#Cc1ccc(/C=N\Nc2c(Cl)cc(Cl)cc2Cl)cc1
active: [2] 0.354 | [28] 0.591 | [31] 0.341 | [39] 0.574 | [61] 0.766
inactive: [3] 0.982 | [4] 0.982 | [5] 0.962 | [6] 0.979 | [7] 0.969 | [8] 0.982 | [9] 0.973 | [1] 0.986 | [10] 0.968 | [11] 0.969 | [12] 0.881 | [13] 0.978 | [14] 0.963 | [15] 0.978 | [16] 0.773 | [17] 0.86 | [18] 0.862 | [19] 0.975 | [20] 0.973 | [21] 0.978 | [22] 0.848 | [23] 0.976 | [24] 0.833 | [25] 0.769 | [26] 0.746 | [27] 0.668 | [29] 0.832 | [30] 0.973 | locus YJL157C, strain FAR1, stronger effect = lower value 0.886 | [32] 0.973 | [33] 0.86 | [34] 0.728 | [35] 0.93 | locus YKL067W, strain YNK1, stronger effect = lower value 0.893 | [36] 0.765 | [37] 0.974 | [38] 0.838 | [40] 0.707 | [41] 0.974 | [42] 0.925 | [43] 0.971 | [44] 0.984 | [45] 0.758 | [46] 0.98 | [47] 0.728 | [48] 0.981 | [49] 0.979 | [50] 0.768 | [51] 0.978 | [52] 0.904 | [53] 0.73 | [54] 1.03 | [55] 0.708 | [56] 0.983 | [57] 0.709 | [58] 0.85 | [59] 0.839 | [60] 0.979 | [62] 0.972 | [63] 0.977 | [64] 0.962 | [65] 0.972 | [66] 0.977
